KLF5 inhibitor: KLF5 expression inhibitors, primary screen, DLD-1 cells, luminescence; AID 1700, 2009; inhibition, % at 5 µM; 0.23% of 290,000 active; DLD-1 KLF5 promoter-luciferase reporter;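 active = inhibition above a per-plate limit of that plate's mean compound inhibition plus 3 SD, cut at about 60% in these data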;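 note: 0% = DMSO wells and 100% = LY294002 at 200 µM; higher means less KLF5 promoter-driven luciferase light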
Ba/F3 V617F tox: reduced viability of JAK2V617F-dependent Ba/F3 cells, primary screen, JAK2V617F inhibitor project, cell-based, Ba/F3 EpoR-JAK2V617F, luminescence. ATP luminescence. inhibition, % at 5.6 µM. 1.1% of 220,000 active. AID 1446, 2008;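 active = inhibition above the campaign mean plus 3 SD over all tested compounds, cut at about 24% in these data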;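 note: cytokine-independent growth of Ba/F3 cells driven by EpoR plus mutant JAK2; 0% = DMSO-treated cells and 100% = JAK inhibitor I control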
APP 5UTR inh: inhibitors of APP translation via 5'UTR reporter, primary screen, APP 5'UTR luciferase, SH-SY5Y cells; SH-SY5Y APP 5'UTR-luciferase reporter, luminescence; inhibition, % at 2 µM; 0.82% of 190,000 active; AID 1285, 2008;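 active = inhibition above a set limit, derived from the sample mean plus 3 SD, cut at about 45% in these data; inconclusive = one replicate passes the limit while the other fails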
IEC-6 tox-1: cytotoxicity in IEC-6 intestinal epithelial cells, primary screen, cytotoxicity control for KLF5 inhibitor project, cell-based, luminescence; 0.78% of 290,000 active; inhibition, % at 5 µM; IEC-6 cytotoxicity, luminescence viability;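 note: 0% = plate median of test compound wells and 100% = cytotoxic reference compound wells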
aSyn UTR inh: MLPCN primary screen, SNCA 5' untranslated region. alpha-synuclein 5'UTR reporter, inhibitor activity. inhibition, % (tested at 7.5 µM). 0.82% of 300,000 active; in the data active = inhibition above about 60%; inconclusive = no clear call, values can overlap the other calls;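 note: H4 neuroglioblastoma cells stably carrying SNCA 5'UTR luciferase fusion; 0% = DMSO wells and 100% = positive control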
BaF3 tox: parental Ba/F3 cell viability inhibition, counter-screen for JAK2V617F inhibitor project, murine pro-B, CellTiter-Glo luminescence; CellTiter-Glo ATP luminescence; inhibition, % at 5.6 µM; 1.1% of 220,000 active; AID 1486, 2009;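 active = inhibition above a per-campaign cutoff, the mean inhibition of all tested compounds plus 3 SD, cut at about 27% in these data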;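 note: 0% = DMSO wells and 100% = JAK Inhibitor I control wells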
BaF3 parental 2: parental Ba/F3 cell viability inhibition, counter-screen for JAK2V617F inhibitor project, murine pro-B, CellTiter-Glo luminescence. shares compounds with Ba/F3 V617F tox. cells kept alive by added IL-3. 31% of 580 active. inhibition, % at 5.6 µM;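 active = cell growth inhibition above the hit limit set in the earlier mutant JAK2 cell screen, cut at about 27% in these data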;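 note: plate controls were DMSO-treated cells for no effect and JAK Inhibitor I control wells for full effect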
JAK2V617F conf: viability loss in Ba/F3 EpoR-JAK2V617F cells, confirmation, JAK2V617F inhibitor project, cell-based, luminescence, triplicate; shares compounds with Ba/F3 V617F tox; CellTiter-Glo luminescence; inhibition, % at 5.6 µM; 66% of 580 active; AID 1521, 2009;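 active = mean inhibition above the hit cutoff derived in the earlier primary screen, cut at about 25% in these data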;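 note: 0% = DMSO-treated cells and 100% = JAK inhibitor I control wells; higher means lower luminescence from reduced cell ATP and viability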
KLF5 inh confirm: KLF5 expression inhibitors, confirmation, DLD-1 cells, luminescence; shares compounds with KLF5 inhibitor; DLD-1 KLF5 promoter firefly luciferase reporter; inhibition, % at 4 µM; 79% of 610 active; AID 1834, 2009;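 active = inhibition above a set limit taken from the earlier primary screen, cut at about 63% in these data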;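 note: 0% = DMSO wells and 100% = LY294002 at 200 µM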
IEC-6 tox-2: cytotoxicity in rat IEC-6 cells, cytotoxicity control for KLF5 inhibitor project, cell-based, luminescence, triplicate. inhibition, % at 4 µM. 56% of 610 active. shares compounds with KLF5 inhibitor. IEC-6 rat intestinal cells, viability luminescence; in the data active = inhibition above about 23%;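 note: cells exposed to compounds for 48 hours before viability read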
IEC-6 tox confirm: cytotoxic compounds in IEC-6 epithelial cells, confirmation, cytotoxicity control, cell-based, luminescence; AID 1907, 2009; inhibition, % at 5 µM; 63% of 1,900 active; IEC-6 rat intestinal epithelial viability; shares compounds with IEC-6 tox-1;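 note: 0% = vehicle and 100% = reference cytotoxic drug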
The depositor's hits bear a star. An excerpt weighted towards active compounds, which were near 2.2% of everything screened. Cut-off read from the data, not from the text of the source, unless noted: active = inhibition above about 22%; inactive = the rest.

How did O=[N+]([O-])c1ccc(Sc2nnnn2-c2ccccc2)nc1 do in these assays?
KLF5 inhibitor: -3; Ba/F3 V617F tox: 69*; APP 5UTR inh: 94*; IEC-6 tox-1: 38*; aSyn UTR inh: -20; BaF3 tox: 3; BaF3 parental 2: 29*; JAK2V617F conf: 100*; IEC-6 tox confirm: 44*

What do the screens show for `C/C(=N\NC(=O)c1n[nH]c2c1CCC2)c1cccs1`?
KLF5 inhibitor: 75*; Ba/F3 V617F tox: 72*; IEC-6 tox-1: 81*; aSyn UTR inh: 107*; BaF3 tox: 73*; KLF5 inh confirm: 71*; IEC-6 tox-2: 3; IEC-6 tox confirm: 17

How did COc1ccc(-c2cc(CCCC(=O)NCCc3cc(OC)ccc3OC)no2)cc1 do in these assays?
KLF5 inhibitor: 7; Ba/F3 V617F tox: 2; APP 5UTR inh: 2; IEC-6 tox-1: 1; aSyn UTR inh: 7; BaF3 tox: 6

What do the screens show for `Oc1ccc(-c2cnc(-c3ccc(O)cc3)nc2)cc1`?
KLF5 inhibitor: 10; IEC-6 tox-1: 41*; aSyn UTR inh: -29; IEC-6 tox confirm: 14

What do the screens show for `CCOc1ccc(CCNC(=O)c2cccc(S(=O)(=O)N3CCN(C(C)=O)CC3)c2)cc1OCC`?
aSyn UTR inh: -7

Results for CN(C)c1ccc(NC(=O)CSc2nc3ccccc3c(=O)n2C2CCCCC2)cc1 ?
KLF5 inhibitor: -4; Ba/F3 V617F tox: 1; APP 5UTR inh: 1; IEC-6 tox-1: 2; aSyn UTR inh: 29; BaF3 tox: 6

Results for Nc1ccc(N=Nc2ccccc2)c(N)n1 ?
KLF5 inhibitor: -15; Ba/F3 V617F tox: 3; APP 5UTR inh: -49; IEC-6 tox-1: 4; aSyn UTR inh: -45; BaF3 tox: 4

What do the screens show for `CN(C)c1ncnc2c1ncn2C1OC(CO)C(O)C1O` (configuration not stated)?
KLF5 inhibitor: 65*; Ba/F3 V617F tox: 8; APP 5UTR inh: 40; IEC-6 tox-1: 51*; aSyn UTR inh: 108*; BaF3 tox: 13; KLF5 inh confirm: 70*; IEC-6 tox-2: 48*; IEC-6 tox confirm: 71*

How did CC(=O)OC[C@H]1O[C@@H](n2ncc(=O)[nH]c2=O)[C@H](OC(C)=O)[C@@H]1OC(C)=O do in these assays?
KLF5 inhibitor: 47; Ba/F3 V617F tox: 61*; APP 5UTR inh: -7; IEC-6 tox-1: 39*; aSyn UTR inh: 9; BaF3 tox: 26; BaF3 parental 2: 53*; JAK2V617F conf: 75*; IEC-6 tox confirm: 22*

What do the screens show for `CN(C)CCCNC(=O)/C(=C\c1ccc(-c2ccc(Br)cc2)o1)NC(=O)c1ccccc1`?
KLF5 inhibitor: 4; Ba/F3 V617F tox: 4; APP 5UTR inh: 16; IEC-6 tox-1: 21; aSyn UTR inh: 4; BaF3 tox: 7

What do the screens show for `CCCNC(=O)c1nnsc1S(=O)(=O)c1ccc(Cl)cc1`?
KLF5 inhibitor: -6; Ba/F3 V617F tox: 94*; APP 5UTR inh: 95*; IEC-6 tox-1: 26*; BaF3 tox: 23; BaF3 parental 2: 96*; JAK2V617F conf: 98*; IEC-6 tox confirm: 22*

What do the screens show for `O=C1OCC2=C1C(c1ccc(F)cc1)c1cc3c(cc1N2)OCCO3` (configuration not stated)?
KLF5 inhibitor: 98*; Ba/F3 V617F tox: 96*; APP 5UTR inh: 94*; IEC-6 tox-1: 95*; BaF3 tox: 96*; KLF5 inh confirm: 92*; IEC-6 tox-2: 84*; IEC-6 tox confirm: 86*

How did COc1ccc2c3c(cccc13)C(=O)N(O)C2=O do in these assays?
KLF5 inhibitor: 22; Ba/F3 V617F tox: 30*; APP 5UTR inh: 10; IEC-6 tox-1: 63*; aSyn UTR inh: 7; BaF3 tox: 2; BaF3 parental 2: -2; JAK2V617F conf: 18; IEC-6 tox confirm: 33*

What do the screens show for `O=C(NCCCO)c1ccc(CSc2nc3ccccc3c(=O)[nH]2)cc1`?
KLF5 inhibitor: -12; Ba/F3 V617F tox: -4; IEC-6 tox-1: 2; aSyn UTR inh: 15; BaF3 tox: 1

How did CCCCCN1C=CC(=C2C(=O)c3ccccc3C2=O)C=C1 do in these assays?
KLF5 inhibitor: 95*; Ba/F3 V617F tox: 24*; APP 5UTR inh: 54*; IEC-6 tox-1: 19; aSyn UTR inh: 113*; BaF3 tox: 24; BaF3 parental 2: 34*; JAK2V617F conf: 45*; KLF5 inh confirm: 97*; IEC-6 tox-2: 12

What do the screens show for `O=C(C1CCCCCC1)N1CC[C@@H](N2CCC(O)CC2)[C@H](O)C1`?
KLF5 inhibitor: -41; IEC-6 tox-1: -9; aSyn UTR inh: 6

What do the screens show for `O=C(O)c1ccccc1N/N=C/c1c(Sc2nnnn2-c2ccccc2)nc2ccccn2c1=O`?
KLF5 inhibitor: 0; Ba/F3 V617F tox: 5; IEC-6 tox-1: 4; aSyn UTR inh: 2; BaF3 tox: -4

Results for Cc1ccc2[nH]c3c(c2c1)CCCC3C(N)=O (configuration not stated) ?
KLF5 inhibitor: -37; Ba/F3 V617F tox: -1; APP 5UTR inh: -16; IEC-6 tox-1: -4; aSyn UTR inh: -25; BaF3 tox: 4

What do the screens show for `Cc1ccc(SCC(=O)Nc2ccc(C(=O)Nc3ccc(O)cc3)cc2)cc1`?
KLF5 inhibitor: -16; Ba/F3 V617F tox: 3; APP 5UTR inh: 1; IEC-6 tox-1: -1; aSyn UTR inh: 18; BaF3 tox: 9

What do the screens show for `COc1ccccc1/C=N/Nc1cc(C)nc2ccc(C)cc12`?
KLF5 inhibitor: -29; IEC-6 tox-1: 0; aSyn UTR inh: -30

What do the screens show for `Cc1ccc(-c2nnc(SCC(=O)Nc3ccccc3F)o2)cc1`?
KLF5 inhibitor: 100*; Ba/F3 V617F tox: 15; APP 5UTR inh: 36; IEC-6 tox-1: 28*; aSyn UTR inh: 92*; BaF3 tox: 21; KLF5 inh confirm: 66*; IEC-6 tox-2: 5; IEC-6 tox confirm: 17

Screening data (PubChem BioAssay)
